PubChem BioAssay (Tox21)
Results filed as inconclusive are left out. Active and inactive are the calls of the source. Unless noted, calls come from the whole dose curve; as a rule, active = well fitted curve in the direction sought with a large enough effect in the repeat runs; inconclusive = weak or mixed curves; inactive = no such curve, though single readings can be large; an effect the other way counts as inactive or inconclusive.

Tests used:
[1] = qHTS assay to identify small molecule agonists of the hypoxia (HIF-1) signaling pathway - cell viability counter screen (AID 1224844; calls by dose curve; note: nearly all actives have a fitted effect of over 50% in size)
Outline: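 HRE-bla ME-180; 0.5% dFBS; cpd 17 h, 37C, 5% CO2; CellTiter-Glo lum., 30 min RT, post-FRET read, same wells.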

[2] = qHTS assay to identify small molecule agonists of the hypoxia (HIF-1) signaling pathway (AID 1224846; active = well fitted activation curve with a large enough effect in the signal ratio in the repeat runs, not every such curve was filed as active; the % refers to the signal ratio)
Outline: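 Reporter induction in HRE-bla ME-180 cells is taken as agonism: cells sit 5 hrs after plating, receive compounds or DMSO only, incubate 17 hrs at 37C under 5% CO2, and are loaded with CCF4-AM for beta-lactamase FRET measurement.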

[3] = qHTS assay to identify small molecule agonists of H2AX - cell viability counter screen (AID 1224847; calls by dose curve;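 note: wild-type CHO-K1 cells; top concentration of the series differs between compounds; nearly all actives have a fitted effect of over 30% in size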)
Outline: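 Counter-screen for viability: CellTiter-Glo ATP luminescence read after 3 h compound treatment (15-point titration, 0.76% DMSO final) of CHO-K1 cells at 37C, with 30 min room-temperature reagent incubation.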

[4] = qHTS RealTime-Glo MT Cell Viability Assay in HepG2 cells - 24 hour (AID 1224867); note: nearly all actives have a fitted effect of over 50% in size
Outline: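 Real-time, nonlytic viability: 600 HepG2 cells/well mixed with NanoLuc enzyme plus prosubstrate; 5 h settle, compound (DMSO) added by pintool; luminescence monitored over 40 h at 37 C.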

[5] = qHTS RealTime-Glo MT Cell Viability Assay in HEK293 cells - 32 hour (AID 1224868); note: top concentration of the series differs between compounds; nearly all actives have a fitted effect of over 50% in size
Outline: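 Cells + reagent dispensed (600 cells/well, HEK293) → 5 h at 37 C/5% CO2 → 23 nL compound in DMSO pinned → 40 h at 37 C → luminescence read at 0, 8, 16, 24, 32, 40 h.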

[6] = A CellTox Green Cytotoxicity Assay to monitor cytotoxicity in HEK293 cells - 0 hour (AID 1224869); note: nearly all actives have a fitted effect of over 50% in size
Outline: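 Tox21 screen in HEK293: membrane-impermeant cyanine dye fluoresces on binding dead-cell DNA; compound pinned 5 h post-seeding, plates held at 37 C, signal read repeatedly through 40 h.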

[7] = qHTS RealTime-Glo MT Cell Viability Assay in HepG2 cells - 40 hour (AID 1224870); note: nearly all actives have a fitted effect of over 50% in size
Outline: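 Real-time viability: cells seeded at 600 per well together with NanoLuc and cell-permeant prosubstrate, compounds added after 5 h incubation. Luminescence tracked at 0, 8, 16, 24, 32 and 40 h of exposure.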

[8] = qHTS assay to identify small molecule agonists of H2AX (AID 1224845; active = well fitted activation curve with a large enough effect in the signal ratio in the repeat runs, not every such curve was filed as active; the % refers to the signal ratio)
Outline: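 Phospho-H2AX Ser139 measured by HTRF (ex 320 nm; em 665 and 620 nm) after 24 hr antibody incubation. Compounds, 15 concentrations, 0.76% DMSO, were applied to CHO-K1 cells for 3hr at 37C before lysis.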

[9] = qHTS assay to identify small molecule antagonists of the estrogen related receptor (ERR) signaling pathway from Tox21 library (AID 1224848); note: nearly all actives have a fitted effect of over 50% in size
Outline: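 ERR cell line, 2,000 cells/well. 6 h settle, then compound (DMSO) added; 18 h at 37 C; ONE-Glo luminescence after 30 min RT.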

[10] = qHTS assay to identify small molecule agonists of the estrogen related receptor (ERR) signaling pathway from Tox21 library (AID 1224849; calls by dose curve; note: nearly all actives have a fitted effect of over 15% in size); details: ERR reporter cell line, ONE-Glo luciferase, 18 h; at 92.4 µM (top of the series) unless noted
Outline: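 Tox21 compounds tested for ERR agonism in an NTP reporter cell line: 18 h treatment at 37 C, then ONE-Glo luminescence.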
% is set by controls: 0 for no effect and ±100 for the full control effect.

CNC(=O)O/N=C(/CSC)C(C)(C)C
inactive: Potency [1] | outcome [2] | Potency [3] | Potency [4] | Potency [5] | outcome [6] | Potency [7]

CCC1(c2cccc(O)c2)CCCCN(C)C1 (configuration not stated)
inactive: Potency [1] | outcome [8] | Potency [3] | Potency [4] | Potency [5] | outcome [6]

C[C@H](N)C(=O)c1ccccc1
inactive: Potency [1] | outcome [8] | Potency [3] | Potency [4] | Potency [5] | outcome [6] | Potency [7]

COc1ccc(C=O)cc1O
inactive: Potency [1] | outcome [2] | Potency [3] | Potency [9] | activity change, positive = activation [10] 2.88% | Potency [4] | Potency [5] | outcome [6] | Potency [7]

COc1ccc(CN2CCNCC2)c(OC)c1OC
inactive: Potency [1] | outcome [8] | Potency [3] | Potency [9] | activity change, positive = activation [10] -10% [at 42.5 µM] | Potency [5] | outcome [6] | Potency [7]

CC(C)c1ccc(O)cc1
inactive: Potency [1] | outcome [2] | Potency [3] | Potency [9] | activity change, positive = activation [10] -0.432% | Potency [5] | outcome [6] | Potency [7]

CCN(CC)CCOC(=O)C(O)(c1ccccc1)c1ccccc1
inactive: Potency [1] | outcome [2] | Potency [3] | Potency [9] | activity change, positive = activation [10] 2.32% [at 42.5 µM] | Potency [5] | outcome [6] | Potency [7]

CCC(=O)OC1(c2ccccc2)CCN(C)CC1
inactive: Potency [1] | outcome [8] | Potency [3] | Potency [4] | Potency [5] | outcome [6]

CON(C)C(=O)Nc1ccc(Br)c(Cl)c1
inactive: Potency [1] | outcome [2] | Potency [3] | Potency [9] | activity change, positive = activation [10] 0.491% | outcome [6] | Potency [7]

CCN[C@@H](C)Cc1ccccc1
inactive: Potency [1] | outcome [8] | Potency [3] | Potency [9] | activity change, positive = activation [10] 9.72% | Potency [5] | Potency [7]

CC(C)(C)NC[C@H](O)c1ccc(O)cc1Cl
inactive: Potency [1] | outcome [2] | Potency [3] | Potency [9] | activity change, positive = activation [10] 0.107% [at 42.5 µM] | Potency [4] | Potency [5] | outcome [6] | Potency [7]

ClC(Cl)(Cl)Cl
inactive: Potency [1] | outcome [2] | Potency [3] | Potency [9] | activity change, positive = activation [10] -3.58% | Potency [4] | Potency [5] | outcome [6]

CCOP(=S)(OCC)Oc1ccc(Cl)cc1Cl
inactive: Potency [1] | outcome [2] | Potency [4] | Potency [5] | outcome [6] | Potency [7]

CCNc1nc(NCC)nc(SC)n1
inactive: Potency [1] | outcome [2] | Potency [3] | Potency [4] | Potency [7]

NNC(N)=O
inactive: Potency [1] | Potency [3] | Potency [4] | Potency [5] | outcome [6] | Potency [7]

Brc1c(Br)c(Br)c(Br)c(Br)c1Br
inactive: activity change, negative = cytotoxicity [1] -35.3% [at 6.97 µM] | activation [2] -0.641% [at 7.01 µM] | activity change, negative = cytotoxicity [3] -1.61% [at 14 µM] | activity change, negative = cytotoxicity [4] -11.6% [at 6.97 µM] | cytotoxicity [6] 20.1% [at 6.97 µM]

CCOC(=O)C(SP(=S)(OC)OC)c1ccccc1 (configuration not stated)
inactive: Potency [1] | outcome [2] | Potency [9] | activity change, positive = activation [10] -11.8% | Potency [4] | Potency [5] | outcome [6] | Potency [7]

CC[C@H](N)c1ccccc1
inactive: Potency [1] | outcome [2] | Potency [3] | Potency [4] | Potency [5] | outcome [6] | Potency [7]

Clc1ccc(C(Cl)(Cl)Cl)cn1
inactive: outcome [8] | outcome [2] | Potency [3] | Potency [4] | outcome [6] | Potency [7]

NC(=O)OCCCc1ccccc1
inactive: Potency [1] | outcome [2] | Potency [3] | Potency [4] | Potency [5] | outcome [6] | Potency [7]

COc1cc(CCN)cc(OC)c1OC
inactive: Potency [1] | outcome [2] | Potency [3] | Potency [5] | outcome [6] | Potency [7]

BrCC1CO1 (configuration not stated)
inactive: Potency [1] | outcome [2] | Potency [3] | Potency [4] | outcome [6] | Potency [7]
